# MITF TRPM1 inh – MITF TRPM1 promoter inhibition in SK-MEL-5 cells; SK-MEL-5 TRPM1 promoter luciferase, 24 h; inhibition, % at 12.5 µM; hit rate 0.83% among 330,000; AID 488899;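 active means mean inhibition across replicates of 60% or more, whatever share of single replicates reaches that level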
# CF NFkB inh – cystic fibrosis NF-kB activation inhibition; KKLEB NF-kB-GFP reporter, PAF-induced, GFP fluorescence overnight; inhibition, % at 5 µM; hit rate 0.86% among 360,000; AID 588850;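 active means at least 50% inhibition at 5 µM, scaled per plate between neutral and stimulator controls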;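 further: PAF is a Pseudomonas aeruginosa culture filtrate used as stimulus; plate controls were PAF-stimulated DMSO wells for no effect and unstimulated DMSO wells for full effect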
# Shn3 3UTR inh – reduces Shn3 3'UTR luciferase signal in osteoblasts. hit rate 0.52% among 360,000. inhibition, % at 12.5 µM. Clone20 osteoblast Shn3 3'UTR firefly luciferase, 24 h;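 active means mean inhibition of at least 75% with every replicate also reaching 75%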;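 further: 0% = median of neutral control wells and 100% = pilot-screen positive control compound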
# HIF-2a inh – HIF-2a inhibition; 786-0 RCC cells HIF-2a reporter, luciferase luminescence, overnight; inhibition, % at 18.8 µM; hit rate 0.72% among 360,000; AID 624352;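 active means inhibition of the luminescence signal of 40% or more relative to plate controls, in a single-dose primary screen at 18.75 µM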
# Peg3 promoter – reduces Peg3 promoter-driven luciferase expression in HeLa. HeLa PEG-Prom luciferase reporter, luminescence, overnight. inhibition, % at 20 µM. hit rate 1.7% among 360,000;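 active means inhibition of at least 50% at 20 µM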
# KKLEB tox – CF airway cell cytotoxicity counter-screen | KKLEB CF airway cells viability, ATPlite luminescence, overnight; hits give low values; cells stimulated with P. aeruginosa culture filtrate | activity change (cytotoxicity), % at 5 µM | hit rate 0.36% among 360,000;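 active means corrected activity change at or below -50% at 5 µM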
# CF NFkB inh conf – confirmation of cystic fibrosis induced NF-kB inhibitors. hit rate 64% among 1,300. KKLEB CF airway cells, PAF-induced NF-kB-GFP fluorescence, overnight. AID 602472. inhibition, % at 5 µM. shares compounds with CF NFkB inh; in the data active means inhibition above about 40%;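 further: stimulus PAF is a Pseudomonas aeruginosa filtrate and not platelet activating factor; plate controls were DMSO wells with stimulus for no effect and unstimulated DMSO wells for full effect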
# Active calls of the source: *; · = not tested or not shown. Sampled rows, rich in hits. Any-hit rate of the full collection: about 2.8%.
SMILES,MITF TRPM1 inh,CF NFkB inh,Shn3 3UTR inh,HIF-2a inh,Peg3 promoter,KKLEB tox,CF NFkB inh conf
C=C(c1ccc2nc(NC(=O)OC)[nH]c2c1)c1cccs1,-11,62*,-4,-198,-177,-14,96*
CCN(CC)C(=O)Cn1cnc2sc(C(=O)Nc3cc(OC)c(OC)c(OC)c3)c(C)c2c1=O,2,3,11,6,10,7,·
COc1ccc(/C=C/C(=O)c2cc(F)ccc2OC(=O)c2ccccc2C)cc1OC,49,54*,9,25,19,-27,45*
COc1ccc(NC(=O)c2cc3c(-c4ccc(OC)c(OC)c4)nn(C)c3s2)cc1OC,22,87*,4,-2,-69,-21,62*
CCOc1cc(CNc2ccc3c(c2)OCCO3)cc(Br)c1OCC(N)=O,-2,-4,-20,-3,-8,1,·
Cc1ccccc1-n1c(C)nnc1SCC(=O)N1CCc2ccccc2C1,1,15,15,14,18,4,·
CC(=O)Nc1nc(C)c(-c2csc(Nc3cccc(C(C)=O)c3)n2)s1,65*,81*,86*,-10,49,-44,82*
CCN(CC)C(=O)C1=C(C)N(Cc2ccc(OC)cc2)C(=O)C(CC(=O)NC2CCCC2)C1 (stereo not drawn),·,-10,-22,0,3,-1,·
CC1(C)O[C@@H]2C[C@H]3[C@@H]4CCC5=CC(=O)C=C[C@]5(C)[C@@]4(F)[C@@H](O)C[C@]3(C)[C@]2(C(=O)CO)O1,-14,67*,16,21,12,37,30
CCC1(O)CC2CN(CCc3c([nH]c4ccccc34)C(C(=O)OC)(c3cc4c(cc3OC)N(C=O)C3C(O)(C(=O)OC)C(OC(C)=O)C5(CC)C=CCN6CCC43C65)C2)C1 (stereo not drawn),52,58*,-6,32,-22,-8,92*
CCC(CO)Oc1cc(NCc2ccc(Cl)cc2Cl)c2ncn(C(C)C)c2c1 (stereo not drawn),7,60*,2,20,14,-2,45*
O=C(CSc1nncs1)Nc1nnc(-c2ccccc2)o1,2,-18,0,0,0,15,·
Nc1nc(N)nc(-c2cc([N+](=O)[O-])ccc2O)n1,10,61*,-24,-28,60*,-21,73*
O=C(CCN1C(=O)/C(=C\c2ccccc2)SC1=S)Nc1ccc(C(=O)O)cc1,1,18,12,19,12,0,·
CC(C)[C@H](CO)Nc1nc(NCc2ccc(S(N)(=O)=O)cc2)c2ncn(C(C)C)c2n1,19,71*,-6,24,21,-16,104*
COc1ccc(Nc2nc(-c3cccs3)nc3ccccc23)cc1S(=O)(=O)N1CCOCC1,6,90*,43,-83,55*,-36,103*
O=C(N/N=C/c1ccccc1)c1n[nH]c2c1CCCC2,-8,-2,-22,-112,-1,-32,·
Cc1csc(N/N=C/c2ccccn2)n1,46,-7,48,1,-16,-23,·
CCCn1c(-c2nonc2N)nc2ccccc21,-11,66*,27,7,8,-28,61*
Cc1cccc(N2CCN(C(=O)c3[nH]c(C(F)(F)F)nc3-c3ccccc3)CC2)c1C,·,50*,25,9,-7,-22,87*
O=C(O)c1ccc(CN2C[C@@H](CO)O[C@@H](n3cnc4c(NCc5ccco5)ncnc43)C2)cc1,·,-12,-18,6,8,12,·
CC(C)C[C@H]1CNC(=S)N1C[C@H]1CCCN1C[C@H](Cc1ccccc1)N1C[C@H](Cc2ccc(O)cc2)N(CC2CCCCC2)C1=S,·,65*,-11,-12,93*,-22,19
COc1ccc(OC)c(Nc2ncnc3ccc(Br)cc23)c1,-4,54*,9,33,37,-24,68*
COc1cc(/C=N/NC(=O)Nc2cccc3nsnc23)cc(OC)c1OC,-30,64*,7,9,22,-25,77*
O/N=C\c1ccc2noc(-c3ccc(Cl)cc3)c2c1,-20,22,13,-28,9,8,·
SMILES,MITF TRPM1 inh,CF NFkB inh,Shn3 3UTR inh,HIF-2a inh,Peg3 promoter,KKLEB tox,CF NFkB inh conf
CCN(c1ccc(OC)cc1)c1ncnc2nc[nH]c12,-9,66*,20,18,13,3,86*
c1ccc(-c2nc3nonc3nc2-c2ccccc2)cc1,62*,72*,44,25,9,-17,66*
COc1ccc(NCc2n[nH]c(=O)c3ccccc23)cc1,-3,11,-5,-29,5,-3,·
CO[C@H]1C=CO[C@@]2(C)Oc3c(C)c(O)c4c(O)c(c(C=NN5CCN(C)CC5)c(O)c4c3C2=O)NC(=O)C(C)=CC=C[C@H](C)[C@H](O)[C@@H](C)[C@@H](O)[C@@H](C)[C@H](OC(C)=O)[C@@H]1C,16,7,3,8,13,4,·
C/C(=N/NC(=O)c1ccc(Br)o1)c1cccc(NC(=O)c2ccc(F)cc2)c1,-12,-28,-19,-86,-87,7,·
COc1ccc(-c2cc(C(F)(F)F)nc(N3CCN(c4ccc(F)cc4)CC3)n2)cc1OC,-4,54*,-14,3,20,-34,41*
NC(=O)c1ccsc1NC(=O)c1ccc([N+](=O)[O-])o1,67*,59*,29,-22,47,-29,-15
COc1cccc(/C=C2\SC(=S)N(CCCC(=O)Nc3cc(C)on3)C2=O)c1,-9,7,20,34,27,-3,·
COc1ccc(Cl)cc1NC(=O)c1nnn(CC(=O)Nc2ccc(OC)c(OC)c2)c1N,-2,50*,-4,-1,22,-24,4
COc1cc(OC)cc(C(=O)N[C@H](C(=O)NC2CCCc3ccccc32)C(C)C)c1 (stereo partly drawn),1,-5,27,13,27,3,·
CC1=Nc2ccccc2/C1=C/c1c(C)[nH]c2ccccc12,49,53*,18,25,91*,-22,-60
CS(=O)(=O)n1nc(OC(=O)c2cccc3ccccc23)cc1N,19,66*,4,10,-32,-34,17
COc1ccc(Nc2cccccc2=O)cc1,-55,17,-11,-79,-123,10,·
COc1cc(C=NNc2ccccc2)ccc1OC(=O)c1ccccc1,·,-65,-33,-2,-167,-8,·
COc1ccccc1-c1cc(C(F)(F)F)nc(N2CCCC2)n1,0,2,5,0,18,1,·
C=CC[C@]12C=C(OC)C(=O)C=C1O[C@@H](c1ccc3c(c1)OCO3)[C@H]2C,-7,16,26,10,6,-1,·
c1ccc(-c2nnsc2-c2ccccc2)cc1,-10,17,10,9,15,-12,·

# Source: PubChem
